PubChem BioAssay (EPA / NIEHS)
Calls of active or inactive are those of the source. The calls were made as follows: active = hit-call score of the fitted dose curve at least 0.9, where 1 is the maximum; inactive = score below 0.9.

Experiments:
Settings in all cases: mRNA level, 48 h; actives raise or lower the signal
[1] = read-out: MicroRNA 122 (MIR122), gene 406906; assay: LTEA_HepaRG_MIR122: Life Technologies and Expression Analysis (LTEA) Assay for MicroRNA 122 (MIR122) using HepaRG (AID 2283516); also: the transcript read is the microRNA miR-122
Procedure, shortened: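 Human liver HepaRG cultures receive test chemicals for 48 h at eight half-log concentrations from 100 uM. Expression is quantified by qRT-PCR with ACTB/GAPDH/POLR2A normalization and fitted bidirectionally against 0.5% DMSO.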

[2] = read-out: matrix metalloproteinase-10 (MMP10), MMP10 (gene 4319); assay: LTEA_HepaRG_MMP10: Life Technologies and Expression Analysis (LTEA) Assay for matrix metalloproteinase-10 (MMP10) using HepaRG (AID 2283517)
Procedure, shortened: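 Expression measured by TaqMan qRT-PCR with ACTB/GAPDH/POLR2A normalisation after 48 h chemical exposure of HepaRG cells. Eight half-log concentrations, top 100 uM, 0.5% DMSO vehicle, duplicates; gain or loss fitted against vehicle.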

MYC, MYC (gene 4609) = assay: LTEA_HepaRG_MYC: Life Technologies and Expression Analysis (LTEA) Assay for MYC using HepaRG (AID 2283518)
Procedure, shortened: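 MYC transcript changes, up or down relative to 0.5% DMSO, from TaqMan qRT-PCR normalized to three housekeeping genes. Human HepaRG cultures received chemicals for 48 h at eight half-log concentrations up to 100 uM, in duplicate.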

[3] = read-out: matrix metalloproteinase-3 (MMP3), MMP3 (gene 4314); assay: LTEA_HepaRG_MMP3: Life Technologies and Expression Analysis (LTEA) Assay for matrix metalloproteinase-3 (MMP3) using HepaRG (AID 2283519)
Procedure, shortened: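 Fluidigm-based TaqMan qRT-PCR, normalized to ACTB, GAPDH and POLR2A and fitted bidirectionally versus 0.5% DMSO, measured transcript levels. Treatment: duplicate 48 h exposures of HepaRG cells, ~100,000/well, to eight half-log concentrations topping at 100 uM.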

[4] = read-out: Paternally Expressed 10 (PEG10), PEG10 (gene 23089); assay: LTEA_HepaRG_PEG10: Life Technologies and Expression Analysis (LTEA) Assay for Paternally Expressed 10 (PEG10) using HepaRG (AID 2283520)
Procedure, shortened: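 Human HepaRG cultures are dosed for 48 h across an eight-point half-log series starting at 100 uM, with 0.5% DMSO as vehicle and baseline. Gain or loss of PEG10 transcript is measured by qRT-PCR and fitted in both directions.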

[5] = read-out: Nuclear factor NF-kappa-B p105 subunit (Homo sapiens) (UniProt P19838); assay: LTEA_HepaRG_NFKB1: Life Technologies and Expression Analysis (LTEA) Assay for Nuclear Factor Kappa B Subunit 1 (NFKB1) using HepaRG (AID 2283521)
Procedure, shortened: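 Differentiated human HepaRG cells were exposed for 48 h in serum-free induction medium to eight concentrations (top 100 uM, half-log steps, 0.5% DMSO), in duplicate. NFKB1 mRNA was measured by TaqMan qRT-PCR, normalized to ACTB/GAPDH/POLR2A, and fitted bidirectionally against DMSO.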

[6] = read-out: Protein phosphatase 2A (PPP2R4), PTPA (gene 5524); assay: LTEA_HepaRG_PPP2R4: Life Technologies and Expression Analysis (LTEA) Assay for Protein phosphatase 2A (PPP2R4) using HepaRG (AID 2283522)
Procedure, shortened: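 Cells were plated, cultured 48 h, switched to serum-free induction medium, then dosed for 48 h (8 points, max 100 uM, 0.5% DMSO). RNA was isolated and PPP2R4 expression measured by TaqMan qRT-PCR.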

[7] = read-out: Phosphatase and tensin (PTEN), PTEN (gene 5728); assay: LTEA_HepaRG_PTEN: Life Technologies and Expression Analysis (LTEA) Assay for Phosphatase and tensin (PTEN) using HepaRG (AID 2283523)
Procedure, shortened: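 Read-out: TaqMan qRT-PCR of PTEN transcript, normalized to three housekeeping genes, fitted in both directions against 0.5% DMSO. Differentiated human HepaRG cultures received chemicals for 48 h, eight-point half-log series topping at 100 uM.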

[8] = read-out: solute carrier (SLC22A1), SLC22A1 (gene 6580); assay: LTEA_HepaRG_SLC22A1: Life Technologies and Expression Analysis (LTEA) Assay for solute carrier (SLC22A1) using HepaRG (AID 2283524)
Procedure, shortened: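 Transcript level of SLC22A1 quantified by qRT-PCR (normalized to three housekeeping genes) after 48 h chemical exposure of HepaRG cells, eight concentrations up to 100 µM, half-log steps, 0.5% DMSO vehicle. Gain or loss relative to DMSO fitted bidirectionally.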

[9] = read-out: Pyruvate Dehydrogenase Kinase 4 (PDK4), PDK4 (gene 5166); assay: LTEA_HepaRG_PDK4: Life Technologies and Expression Analysis (LTEA) Assay for Pyruvate Dehydrogenase Kinase 4 (PDK4) using HepaRG (AID 2283525)
Procedure, shortened: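 Readout is qRT-PCR of PDK4 transcript, normalized to three housekeeping genes, with bidirectional fitting against 0.5% DMSO vehicle. Differentiated HepaRG cells were treated 48 h in serum-free induction medium, duplicate wells, eight-point half-log series topping at 100 uM.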

Measured: AC50

Nuclear factor NF-kappa-B p105 subunit (Homo sapiens), sequence (P19838 whole entry, looked up): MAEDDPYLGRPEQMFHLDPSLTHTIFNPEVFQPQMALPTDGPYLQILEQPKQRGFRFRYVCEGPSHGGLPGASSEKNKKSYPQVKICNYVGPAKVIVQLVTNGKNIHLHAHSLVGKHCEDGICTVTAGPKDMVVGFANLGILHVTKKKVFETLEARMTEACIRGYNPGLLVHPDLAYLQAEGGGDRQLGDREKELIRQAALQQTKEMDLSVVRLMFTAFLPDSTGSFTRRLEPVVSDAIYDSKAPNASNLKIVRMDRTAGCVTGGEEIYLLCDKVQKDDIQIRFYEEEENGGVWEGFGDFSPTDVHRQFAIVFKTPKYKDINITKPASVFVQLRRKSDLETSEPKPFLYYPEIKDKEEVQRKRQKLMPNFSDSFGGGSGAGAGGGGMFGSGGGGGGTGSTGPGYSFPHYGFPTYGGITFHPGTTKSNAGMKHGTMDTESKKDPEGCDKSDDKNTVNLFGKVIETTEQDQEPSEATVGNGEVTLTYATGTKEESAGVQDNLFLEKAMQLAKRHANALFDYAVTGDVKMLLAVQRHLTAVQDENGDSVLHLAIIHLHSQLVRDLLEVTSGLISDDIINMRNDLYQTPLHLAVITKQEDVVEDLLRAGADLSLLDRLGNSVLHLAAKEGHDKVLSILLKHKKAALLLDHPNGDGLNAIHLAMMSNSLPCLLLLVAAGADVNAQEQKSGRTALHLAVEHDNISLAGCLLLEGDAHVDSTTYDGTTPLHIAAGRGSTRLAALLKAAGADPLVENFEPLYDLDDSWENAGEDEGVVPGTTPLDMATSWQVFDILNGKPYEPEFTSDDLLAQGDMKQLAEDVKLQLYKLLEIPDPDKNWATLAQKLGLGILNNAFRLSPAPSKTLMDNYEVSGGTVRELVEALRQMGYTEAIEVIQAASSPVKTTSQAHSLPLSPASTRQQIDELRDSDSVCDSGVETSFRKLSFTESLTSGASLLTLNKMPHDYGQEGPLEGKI

Cc1ccc(O)c(C)c1
inactive: [1] | [2] | MYC, MYC (gene 4609) | [3] | [4] | [5] | [6] | [7] | [8] | [9]

C1CC2OC2CC1C1CO1 (stereo not given)
inactive: [1] | [2] | MYC, MYC (gene 4609) | [3] | [5] | [6] | [7] | [8] | [9]

CC(C)(c1ccccc1)c1ccc(O)cc1
inactive: [1] | [2] | MYC, MYC (gene 4609) | [3] | [5] | [6] | [9]
active: [8] 50 µM

CCC(C)(CC)c1cc(NC(=O)c2c(OC)cccc2OC)on1
active: MYC, MYC (gene 4609) 25.7 µM | [8] 34.6 µM
inactive: [1] | [2] | [3] | [5] | [6] | [9]

CCCN(CCC)N=O
inactive: [1] | [2] | MYC, MYC (gene 4609) | [3] | [5] | [6] | [8] | [9]

Nc1ccc(-c2ccc(N)cc2)cc1
inactive: [1] | [2] | MYC, MYC (gene 4609) | [3] | [6] | [8] | [9]

CC(C)(O)C(=O)Nc1ccc([N+](=O)[O-])c(C(F)(F)F)c1
inactive: [1] | [2] | [8] | [9]
active: MYC, MYC (gene 4609) 0.0308 µM | [3] 0.0298 µM | [6] 0.0226 µM

O=C(O)C(F)(F)C(F)(F)C(F)(F)C(F)(F)C(F)(F)F
inactive: [1] | [2] | MYC, MYC (gene 4609) | [3] | [6] | [8]
active: [9] 14.9 µM

Cc1cc(-c2ccc(N)c(C)c2)ccc1N
inactive: [1] | [2] | MYC, MYC (gene 4609) | [3] | [6]
active: [8] 50 µM | [9] 9.92 µM

CCOC(=O)C(O)(c1ccc(Cl)cc1)c1ccc(Cl)cc1
inactive: [1] | [2] | MYC, MYC (gene 4609) | [3] | [5] | [6] | [8]
active: [9] 36.2 µM

NS(=O)(=O)C(F)(F)C(F)(F)C(F)(F)C(F)(F)C(F)(F)C(F)(F)C(F)(F)C(F)(F)F
active: [1] 12.4 µM | [2] 33.9 µM | MYC, MYC (gene 4609) 26.8 µM | [3] 50 µM | [5] 2.4 µM | [6] 24.4 µM | [8] 9.51 µM
inactive: [9]

CCNc1nc(NC(C)C)nc(SC)n1
inactive: [1] | [2] | MYC, MYC (gene 4609) | [3] | [5] | [6] | [9]
active: [8] 37.3 µM

O=S(=O)(O)C(F)(F)C(F)(F)C(F)(F)C(F)(F)C(F)(F)C(F)(F)F
inactive: [1] | [2] | MYC, MYC (gene 4609) | [3] | [5] | [6] | [8]
active: [9] 35.2 µM

O=C(O)C(F)(F)C(F)(F)C(F)(F)C(F)(F)C(F)(F)C(F)(F)C(F)(F)C(F)(F)F
inactive: [3] | [6]
active: [1] 74.4 µM | [2] 76.9 µM | MYC, MYC (gene 4609) 78.7 µM | [8] 86.1 µM | [9] 32.8 µM

CCCCCCCCCc1ccc(O)cc1
inactive: [1] | [2] | MYC, MYC (gene 4609) | [3] | [5] | [6] | [8]
active: [9] 63.2 µM

CO/C=C(/C(=O)OC)c1ccccc1COc1cccc(C(F)(F)F)n1
active: [1] 6.86 µM | [2] 12.6 µM | MYC, MYC (gene 4609) 9.71 µM | [3] 23.9 µM | [8] 5.3 µM
inactive: [5] | [6] | [9]

Clc1ccc(C(Cl)(Cl)Cl)cc1
inactive: [1] | [2] | MYC, MYC (gene 4609) | [3] | [6] | [7] | [8] | [9]

Cc1ccccc1[N+](=O)[O-]
inactive: [1] | [2] | MYC, MYC (gene 4609) | [3] | [5] | [6] | [8] | [9]

Cc1cccc(C)c1N
inactive: [1] | [2] | MYC, MYC (gene 4609) | [3] | [5] | [6] | [8] | [9]

CC(c1ccc(O)cc1)(c1ccc(O)cc1)c1ccc(O)cc1
active: [1] 77.9 µM | [2] 50 µM | MYC, MYC (gene 4609) 94.2 µM | [6] 69.7 µM | [8] 41.4 µM | [9] 70.9 µM
inactive: [3] | [5]

CC1=C2C[C@H]3[C@@H](CC=C4C[C@@H](O)CC[C@@]43C)[C@@H]2CC[C@]12O[C@@H]1C[C@H](C)CN[C@H]1[C@H]2C
inactive: [1] | [2] | MYC, MYC (gene 4609) | [3] | [6] | [7] | [8] | [9]

C=CC(N)=O
inactive: [1] | [2] | MYC, MYC (gene 4609) | [3] | [5] | [6] | [7] | [8] | [9]

C[C@]12CCC(=O)C=C1CC[C@@H]1[C@@H]2CC[C@]2(C)C(=O)CC[C@@H]12
active: [3] 8.39 µM
inactive: [1] | [2] | MYC, MYC (gene 4609) | [6] | [8] | [9]

Clc1ccc(Cl)cc1
inactive: [1] | [2] | MYC, MYC (gene 4609) | [3] | [5] | [6] | [8] | [9]

C[C@]12CCC(=O)C=C1CC[C@@H]1[C@@H]2CC[C@@]2(C)[C@H]1CC[C@]2(C)O
inactive: [2] | MYC, MYC (gene 4609) | [6] | [7]
active: [1] 45.8 µM | [3] 0.948 µM | [8] 45.8 µM | [9] 45.8 µM

Oc1ccc(C(c2ccc(O)cc2)(C(F)(F)F)C(F)(F)F)cc1
active: [2] 82.7 µM | MYC, MYC (gene 4609) 77.5 µM | [3] 76.6 µM | [6] 89 µM | [8] 71.9 µM
inactive: [1] | [5] | [9]

CN(C)c1nc(=O)n(C2CCCCC2)c(=O)n1C
inactive: [1] | [2] | MYC, MYC (gene 4609) | [3] | [6] | [8] | [9]

CCOCCOC(C)=O
inactive: [1] | [2] | MYC, MYC (gene 4609) | [3] | [6] | [8] | [9]

O=C(NC(=O)c1cc(F)c(F)cc1Cl)Nc1cc(F)ccc1N1CCC(C(=O)O)CC1
inactive: [1] | [2] | MYC, MYC (gene 4609) | [3] | [6] | [8] | [9]

Oc1c(Cl)c(Cl)c(Cl)c(Cl)c1Cl
inactive: [9]
active: [1] 3.65 µM | [2] 25.5 µM | MYC, MYC (gene 4609) 16.1 µM | [3] 6.02 µM | [6] 2.22 µM | [7] 6.88 µM | [8] 3.31 µM

Cc1ccccc1CO[C@@H]1C[C@@]2(C(C)C)CC[C@]1(C)O2
inactive: [1] | [2] | MYC, MYC (gene 4609) | [3] | [5] | [6] | [8]
active: [9] 50 µM

CC#Cc1cc(C)nc(Nc2ccccc2)n1
active: [1] 21.7 µM | MYC, MYC (gene 4609) 28.4 µM | [8] 26.4 µM | [9] 19.2 µM
inactive: [2] | [5] | [6]

Oc1ccc(Cl)cc1Cl
inactive: [1] | [2] | MYC, MYC (gene 4609) | [3] | [6] | [7] | [8] | [9]

CCOP(=S)(OCC)SCSC(C)(C)C
active: [9] 18 µM
inactive: [1] | [2] | MYC, MYC (gene 4609) | [3] | [6] | [8]
